In the supplement of paper PMC10849652:
The full data set covers some 8,800 targets. This sample favours those with a hit. About 0.5% of all pairs of compound and target were hits.

Tests used:
Assay in all cases: log2 fold change, soluble protein after heating vs DMSO (PISA); higher = thermal stabilisation; K562 lysate, 10 uM; active = over 0.2 and 3.5 SD of the protein, either way, in both replicates (recomputed)
[1] = compound: C=CC(=O)N1CCC[C@@H](n2nc(-c3ccc(Oc4ccccc4)cc3)c3c(N)ncnc32)C1 [ibrutinib]
Summary of the method: (§1)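 The values are log-two fold changes in thermal stability compared with solvent controls and come from duplicates. They were obtained by TMTpro 16plex LC-MS/MS, with channel sums equalised, on the supernatant after 21,000xg for 90 min. That supernatant came from crude K562 extract at 1 mg/mL protein treated with 10 μM compound for 30 min, heated for 3 min across 48°C-58°C, pooled and brought to 0.5% NP-40 at 4°C.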

[2] = compound: CC(=O)c1cnc2ccc(-c3cc(Cl)c(O)c(Cl)c3)nc2c1N[C@H]1CC[C@H](CN(C)C)CC1
Summary of the method: as §1

[3] = compound: CC(C)(C)Cn1c(N)nc2ccc(-c3[nH]c(C(C)(C)C)nc3-c3ccc(F)cc3)nc21 [ralimetinib]
Summary of the method: as §1

[4] = compound: CC(C)(O)CC(=O)NCCn1ccc2ncnc(Nc3ccc(Oc4cccc(C(F)(F)F)c4)c(Cl)c3)c21
Summary of the method: as §1

[5] = compound: CC(C)C1=C2N=C(C=C(N2N=C1)NCC3=CC=CC=C3)NCCCCCCN
Summary of the method: as §1

[6] = compound: CC1=C(C(CC(=O)N1)C2=CC=C(C=C2)C(F)(F)F)C(=O)NC3=C(C=C4C(=C3)C=NN4)F
Summary of the method: as §1

[7] = compound: CC1=C(C2=C(C=C1)C(=O)C3=CC=CC=C3N2CCCN)C
Summary of the method: as §1

[8] = compound: CC1=C(C=C(C=C1)NC(=O)C2=CC(=CC=C2)C(C)(C)C#N)NC3=CC4=C(C=C3)N=CN(C4=O)C
Summary of the method: as §1

[9] = compound: CC1=C(C=C(C=C1)NC(=O)C2=CC(=CC=C2)N(C)C)NC(=O)C3=CC=C(C=C3)O
Summary of the method: as §1

[10] = compound: CC1=CC=C(C=C1)SC2=C3C=C(SC3=CN=C2)C(=O)N
Summary of the method: as §1

Measured: log2 fold change

SPC25 (UniProt Q9HBM1)
Chain of UniProt Q9HBM1 (Q9HBM1 whole entry, looked up): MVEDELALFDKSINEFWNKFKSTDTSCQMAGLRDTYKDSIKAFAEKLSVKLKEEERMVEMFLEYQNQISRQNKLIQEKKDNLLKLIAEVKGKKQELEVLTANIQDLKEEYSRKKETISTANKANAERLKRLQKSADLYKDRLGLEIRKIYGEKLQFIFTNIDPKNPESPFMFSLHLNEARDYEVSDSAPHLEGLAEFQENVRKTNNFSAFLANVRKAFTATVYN
inactive: [1] 0 | [2] -0.058 | [3] -0.038 | [4] 0.015 | [5] -0.002 | [6] -0.032 | [7] -0.017 | [8] 0.016 | [9] 0.002 | [10] 0.006

STAU1 (UniProt O95793)
inactive: [1] 0.043 | [2] -0.021 | [3] 0.03 | [4] -0.011 | [5] 0 | [6] 0.017 | [7] -0.022 | [8] -0.037 | [9] 0.018 | [10] 0.022

STARD3 isoform 3 (UniProt Q14849)
Chain of UniProt Q14849 (Q14849 whole entry, looked up): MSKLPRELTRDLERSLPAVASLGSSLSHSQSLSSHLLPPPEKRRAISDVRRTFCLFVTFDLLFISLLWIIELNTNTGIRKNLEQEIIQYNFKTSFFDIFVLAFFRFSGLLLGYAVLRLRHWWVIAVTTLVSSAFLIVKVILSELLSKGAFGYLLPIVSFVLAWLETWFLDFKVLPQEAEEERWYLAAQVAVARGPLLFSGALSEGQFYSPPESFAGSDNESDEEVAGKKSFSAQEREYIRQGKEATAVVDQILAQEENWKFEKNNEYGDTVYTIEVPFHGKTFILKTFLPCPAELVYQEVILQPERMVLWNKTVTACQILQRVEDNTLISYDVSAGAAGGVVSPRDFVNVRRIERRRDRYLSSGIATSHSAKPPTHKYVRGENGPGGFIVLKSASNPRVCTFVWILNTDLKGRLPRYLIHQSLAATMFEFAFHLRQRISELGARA
inactive: [1] 0.039 | [2] 0.044 | [3] -0.074 | [4] -0.018 | [5] 0.011 | [6] 0.033 | [7] -0.072 | [8] 0.073 | [9] 0.021 | [10] 0.028

SMC6 (UniProt Q96SB8)
inactive: [1] 0.021 | [2] -0.006 | [3] 0.005 | [4] -0.012 | [5] 0.023 | [6] 0.065 | [7] 0.006 | [8] 0.006 | [9] 0.001 | [10] -0.01

SMAD9 (UniProt O15198)
inactive: [1] -0.025 | [2] -0.018 | [3] -0.034 | [4] 0.029 | [5] 0.021 | [6] -0.038 | [7] 0.079 | [8] -0.028 | [9] -0.072 | [10] -0.029

SLC38A10 (UniProt Q9HBR0)
Chain of UniProt Q9HBR0 (Q9HBR0 whole entry, looked up): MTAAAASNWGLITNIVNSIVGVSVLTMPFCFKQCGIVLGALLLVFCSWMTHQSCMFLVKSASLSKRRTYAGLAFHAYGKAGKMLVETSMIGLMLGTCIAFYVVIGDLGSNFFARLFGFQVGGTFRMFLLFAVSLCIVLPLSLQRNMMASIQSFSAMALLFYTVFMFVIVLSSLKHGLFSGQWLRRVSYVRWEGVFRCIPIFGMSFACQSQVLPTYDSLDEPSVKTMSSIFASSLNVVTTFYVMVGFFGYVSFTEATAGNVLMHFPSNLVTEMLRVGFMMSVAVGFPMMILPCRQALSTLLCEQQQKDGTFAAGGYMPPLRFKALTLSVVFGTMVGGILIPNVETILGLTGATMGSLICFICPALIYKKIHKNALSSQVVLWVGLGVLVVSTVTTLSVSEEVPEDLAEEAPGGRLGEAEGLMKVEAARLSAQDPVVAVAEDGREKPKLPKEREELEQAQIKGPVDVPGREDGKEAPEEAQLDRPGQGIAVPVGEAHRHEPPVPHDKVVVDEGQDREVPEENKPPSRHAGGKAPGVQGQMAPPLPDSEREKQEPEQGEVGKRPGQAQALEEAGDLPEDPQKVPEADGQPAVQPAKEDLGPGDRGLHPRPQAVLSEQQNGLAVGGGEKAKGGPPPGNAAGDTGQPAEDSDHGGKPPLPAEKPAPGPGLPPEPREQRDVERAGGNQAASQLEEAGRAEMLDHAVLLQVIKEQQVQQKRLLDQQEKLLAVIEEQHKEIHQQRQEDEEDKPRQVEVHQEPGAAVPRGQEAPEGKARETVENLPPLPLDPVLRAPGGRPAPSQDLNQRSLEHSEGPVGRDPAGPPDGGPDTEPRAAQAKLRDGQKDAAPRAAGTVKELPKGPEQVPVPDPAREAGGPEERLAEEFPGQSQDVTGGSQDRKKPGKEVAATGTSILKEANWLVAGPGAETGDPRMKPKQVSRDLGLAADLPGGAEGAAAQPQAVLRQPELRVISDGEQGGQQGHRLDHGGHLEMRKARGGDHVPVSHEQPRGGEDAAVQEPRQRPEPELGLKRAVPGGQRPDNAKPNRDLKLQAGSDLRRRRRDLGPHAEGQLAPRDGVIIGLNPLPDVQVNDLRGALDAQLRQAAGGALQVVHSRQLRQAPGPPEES
inactive: [1] 0.103 | [2] -0.047 | [3] -0.025 | [4] -0.056 | [5] -0.007 | [6] -0.051 | [7] -0.018 | [8] 0.032 | [9] -0.001 | [10] -0.027

SFR1 isoform 2 (UniProt Q86XK3)
inactive: [1] 0.023 | [2] -0.006 | [3] 0.003 | [4] -0.012 | [5] -0.005 | [6] -0.006 | [7] 0.041 | [8] 0.026 | [9] 0.06 | [10] 0.016

STK3 isoform 2 (UniProt Q13188)
Chain of UniProt Q13188 (Q13188 whole entry, looked up): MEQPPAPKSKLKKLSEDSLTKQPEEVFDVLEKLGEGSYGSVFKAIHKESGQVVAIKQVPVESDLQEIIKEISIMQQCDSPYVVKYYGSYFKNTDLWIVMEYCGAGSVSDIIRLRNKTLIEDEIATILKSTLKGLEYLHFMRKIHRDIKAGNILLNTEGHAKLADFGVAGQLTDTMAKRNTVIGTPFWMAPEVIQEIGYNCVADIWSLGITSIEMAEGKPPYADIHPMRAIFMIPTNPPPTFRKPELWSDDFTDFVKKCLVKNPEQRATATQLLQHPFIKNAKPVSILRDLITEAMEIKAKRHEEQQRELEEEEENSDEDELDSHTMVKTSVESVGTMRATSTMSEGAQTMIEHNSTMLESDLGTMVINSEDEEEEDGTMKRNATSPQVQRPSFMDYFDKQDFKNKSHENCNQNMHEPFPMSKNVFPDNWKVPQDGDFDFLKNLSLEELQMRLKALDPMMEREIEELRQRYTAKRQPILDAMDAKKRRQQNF
inactive: [1] 0.11 | [2] 0.364 | [3] -0.001 | [4] 0.037 | [5] 0.026 | [6] -0.005 | [7] 0 | [8] -0.025 | [9] 0.016 | [10] -0.073

SPG11 (UniProt Q96JI7)
inactive: [1] 0.077 | [2] 0.068 | [3] 0.049 | [4] -0.024 | [5] -0.011 | [6] -0.048 | [7] -0.063 | [8] -0.061 | [9] 0.098 | [10] 0.007

SLC29A2 (UniProt Q14542)
inactive: [1] 0.035 | [2] 0.045 | [3] 0.082 | [4] -0.036 | [5] 0.043 | [6] -0.001 | [7] -0.011 | [8] 0.041 | [9] 0.072 | [10] 0.006

SKA2 (UniProt Q8WVK7)
Chain of UniProt Q8WVK7 (Q8WVK7 whole entry, looked up): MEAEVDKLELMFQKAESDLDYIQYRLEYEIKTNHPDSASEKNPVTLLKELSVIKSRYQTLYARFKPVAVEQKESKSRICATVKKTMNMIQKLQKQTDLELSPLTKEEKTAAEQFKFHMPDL
inactive: [1] 0.037 | [2] 0.004 | [3] 0.016 | [4] -0.003 | [5] 0.014 | [6] -0.004 | [7] 0.032 | [8] -0.099 | [9] -0.011 | [10] -0.03

SNAP23 (UniProt O00161)
Chain of UniProt O00161 (O00161 whole entry, looked up): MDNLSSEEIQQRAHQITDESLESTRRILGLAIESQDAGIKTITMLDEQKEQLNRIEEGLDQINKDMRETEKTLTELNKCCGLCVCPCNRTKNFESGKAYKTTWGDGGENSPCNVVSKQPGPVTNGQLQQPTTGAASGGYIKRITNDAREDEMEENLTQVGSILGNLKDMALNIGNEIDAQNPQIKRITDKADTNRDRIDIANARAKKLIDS
inactive: [1] 0.021 | [2] -0.003 | [3] -0.01 | [4] 0.01 | [5] -0.04 | [6] -0.015 | [7] 0.045 | [8] 0.015 | [9] -0.013 | [10] 0.011

TADA3 (UniProt O75528)
inactive: [1] 0.032 | [2] 0 | [3] -0.013 | [4] -0.022 | [5] 0.018 | [6] -0.003 | [7] -0.005 | [8] 0.054 | [9] 0.024 | [10] -0.011

SRPK1 (UniProt Q96SB4)
inactive: [1] 0.031 | [2] 0.008 | [3] -0.004 | [4] -0.001 | [5] -0.005 | [6] -0.004 | [7] -0.018 | [8] 0.006 | [9] -0.029 | [10] 0.011

SMG5 (UniProt Q9UPR3)
inactive: [1] -0.041 | [2] 0.048 | [3] 0.021 | [4] -0.032 | [5] -0.037 | [6] 0.071 | [7] 0.015 | [8] -0.117 | [9] 0.057 | [10] 0.024

SMC4 (UniProt C9JJ64)
inactive: [1] -0.146

SFN (UniProt P31947)
Chain of UniProt P31947 (P31947 whole entry, looked up): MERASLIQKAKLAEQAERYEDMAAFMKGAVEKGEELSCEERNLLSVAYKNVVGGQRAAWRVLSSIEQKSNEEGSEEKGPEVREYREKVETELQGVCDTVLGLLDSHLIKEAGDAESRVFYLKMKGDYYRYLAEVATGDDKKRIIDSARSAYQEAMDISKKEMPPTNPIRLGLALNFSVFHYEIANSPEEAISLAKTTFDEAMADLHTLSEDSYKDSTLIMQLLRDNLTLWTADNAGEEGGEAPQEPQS
inactive: [1] 0.015 | [2] 0.01 | [3] -0.002 | [4] 0.035 | [5] 0.016 | [6] 0.045 | [7] 0.031 | [8] -0.036 | [9] -0.004 | [10] -0.021

SHKBP1 (UniProt Q8TBC3)
Chain of UniProt Q8TBC3 (Q8TBC3 whole entry, looked up): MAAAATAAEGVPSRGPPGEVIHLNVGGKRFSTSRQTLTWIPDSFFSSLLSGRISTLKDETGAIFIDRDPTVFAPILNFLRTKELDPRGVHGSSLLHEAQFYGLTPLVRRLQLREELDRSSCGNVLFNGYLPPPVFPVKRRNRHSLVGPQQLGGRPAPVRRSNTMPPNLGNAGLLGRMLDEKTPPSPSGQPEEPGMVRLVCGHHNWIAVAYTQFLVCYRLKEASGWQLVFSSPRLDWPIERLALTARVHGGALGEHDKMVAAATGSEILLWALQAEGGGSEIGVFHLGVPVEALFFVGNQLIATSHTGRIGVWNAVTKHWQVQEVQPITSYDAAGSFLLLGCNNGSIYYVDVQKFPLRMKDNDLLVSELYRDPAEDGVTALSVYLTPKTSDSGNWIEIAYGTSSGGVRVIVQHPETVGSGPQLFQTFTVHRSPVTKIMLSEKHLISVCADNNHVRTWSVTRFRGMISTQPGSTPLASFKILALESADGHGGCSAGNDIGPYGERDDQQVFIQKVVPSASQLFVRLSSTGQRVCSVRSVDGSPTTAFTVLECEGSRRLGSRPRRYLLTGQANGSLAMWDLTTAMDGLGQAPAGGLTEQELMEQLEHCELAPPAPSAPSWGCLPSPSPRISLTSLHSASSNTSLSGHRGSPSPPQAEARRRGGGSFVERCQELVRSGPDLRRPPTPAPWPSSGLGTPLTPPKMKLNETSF
inactive: [1] 0.064 | [2] -0.02 | [3] 0.063 | [4] 0.006 | [5] 0.067 | [6] -0.005 | [7] -0.051 | [8] 0.038 | [9] 0.052 | [10] 0.004

SLC27A2 (UniProt O14975)
Chain of UniProt O14975 (O14975 whole entry, looked up): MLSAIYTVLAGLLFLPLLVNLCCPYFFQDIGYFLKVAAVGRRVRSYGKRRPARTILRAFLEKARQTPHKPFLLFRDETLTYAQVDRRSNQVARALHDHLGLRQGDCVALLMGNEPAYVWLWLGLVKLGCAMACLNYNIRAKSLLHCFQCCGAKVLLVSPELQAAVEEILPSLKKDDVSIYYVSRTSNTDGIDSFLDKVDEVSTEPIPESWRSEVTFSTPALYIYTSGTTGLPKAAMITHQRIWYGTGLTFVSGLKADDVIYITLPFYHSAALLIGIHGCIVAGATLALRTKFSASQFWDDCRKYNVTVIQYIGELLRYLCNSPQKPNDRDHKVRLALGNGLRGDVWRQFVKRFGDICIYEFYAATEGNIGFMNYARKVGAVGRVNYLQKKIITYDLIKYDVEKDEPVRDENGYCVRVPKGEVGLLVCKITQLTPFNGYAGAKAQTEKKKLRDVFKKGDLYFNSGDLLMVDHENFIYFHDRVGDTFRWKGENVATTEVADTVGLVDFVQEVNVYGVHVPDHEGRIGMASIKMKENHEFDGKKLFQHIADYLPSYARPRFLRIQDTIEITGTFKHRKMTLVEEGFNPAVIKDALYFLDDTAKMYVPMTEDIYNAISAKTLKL
inactive: [1] 0.243 | [2] -0.024 | [3] -0.013 | [4] 0.245 | [5] 0.11 | [6] -0.041 | [7] -0.035 | [8] 0.069 | [9] -0.089 | [10] 0.031

SND1 (UniProt Q7KZF4)
inactive: [1] 0.012 | [2] 0.004 | [3] 0.03 | [4] 0.044 | [5] 0.027 | [6] 0.024 | [7] 0.015 | [8] 0.003 | [9] 0.038 | [10] 0.024

TAF6L (UniProt Q9Y6J9)
inactive: [1] 0.072 | [2] 0.046 | [3] 0.042 | [4] -0.078 | [5] 0.01 | [6] -0.041 | [7] -0.006 | [8] -0.027 | [9] 0.027 | [10] -0.009

STK24 (UniProt B4DR80)
inactive: [1] 0.024 | [3] 0.005 | [4] 0.024 | [5] 0.001 | [6] -0.019 | [7] -0.019 | [8] -0.018 | [9] -0.019 | [10] -0.018
active: [2] 0.218

SLC27A4 (UniProt Q6P1M0)
inactive: [1] -0.004 | [2] 0.029 | [3] 0.009 | [4] -0.027 | [5] 0.049 | [6] 0.077 | [7] -0.042 | [8] -0.051 | [9] 0.028 | [10] 0.003

SLC38A1 (UniProt Q9H2H9)
inactive: [1] 0.001 | [2] -0.053 | [3] -0.021 | [4] -0.041 | [5] 0.037 | [6] -0.001 | [7] -0.039 | [8] 0.027 | [9] 0.018 | [10] -0.01

SF3B6 (UniProt Q9Y3B4)
Chain of UniProt Q9Y3B4 (Q9Y3B4 whole entry, looked up): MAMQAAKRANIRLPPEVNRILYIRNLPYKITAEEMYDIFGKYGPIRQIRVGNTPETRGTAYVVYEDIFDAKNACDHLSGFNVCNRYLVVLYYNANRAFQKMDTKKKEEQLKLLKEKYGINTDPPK
inactive: [1] 0.036 | [2] 0.004 | [3] -0.001 | [4] -0.017 | [5] -0.002 | [6] 0.043 | [7] 0.003 | [8] 0.002 | [9] 0.024 | [10] -0.007

SPHK1 isoform 2 (UniProt Q9NYA1)
active: [8] -0.276
inactive: [1] -0.088 | [2] 0.029 | [3] 0.124 | [4] 0.061 | [5] 0.021 | [6] 0.041 | [7] 0.041 | [9] -0.061 | [10] -0.036

SMIM8 (UniProt Q96KF7)
inactive: [1] 0.073 | [2] -0.02 | [3] 0.059 | [4] -0.136 | [5] -0.095 | [6] -0.025 | [7] -0.128 | [8] 0.038 | [9] 0.053 | [10] -0.006

SPATS2 (UniProt Q86XZ4)
Chain of UniProt Q86XZ4 (Q86XZ4 whole entry, looked up): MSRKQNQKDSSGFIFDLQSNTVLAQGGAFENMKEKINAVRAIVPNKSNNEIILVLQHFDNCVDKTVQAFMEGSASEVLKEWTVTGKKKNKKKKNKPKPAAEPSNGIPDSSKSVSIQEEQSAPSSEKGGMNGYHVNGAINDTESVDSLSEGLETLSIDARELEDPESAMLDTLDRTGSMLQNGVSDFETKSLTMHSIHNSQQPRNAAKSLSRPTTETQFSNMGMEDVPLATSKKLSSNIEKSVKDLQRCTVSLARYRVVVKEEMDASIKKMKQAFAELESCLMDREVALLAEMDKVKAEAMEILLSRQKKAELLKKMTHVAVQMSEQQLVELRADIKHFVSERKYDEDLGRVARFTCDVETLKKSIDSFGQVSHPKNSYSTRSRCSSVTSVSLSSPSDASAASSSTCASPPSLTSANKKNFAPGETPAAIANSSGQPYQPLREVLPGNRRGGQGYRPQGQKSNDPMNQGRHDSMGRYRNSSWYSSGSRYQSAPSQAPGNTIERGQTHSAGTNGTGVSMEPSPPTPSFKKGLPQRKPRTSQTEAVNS
inactive: [1] -0.06 | [2] -0.069 | [3] -0.018 | [4] 0.03 | [5] 0.111 | [6] 0.077 | [7] -0.061 | [8] -0.007 | [9] -0.046 | [10] -0.001

SMG6 (UniProt Q86US8)
inactive: [1] 0.071 | [2] -0.061 | [3] 0.034 | [4] -0.016 | [5] 0.012 | [6] 0.074 | [7] 0.006 | [8] 0.004 | [9] 0.047 | [10] 0.059

SNRPF (UniProt P62306)
Chain of UniProt P62306 (P62306 whole entry, looked up): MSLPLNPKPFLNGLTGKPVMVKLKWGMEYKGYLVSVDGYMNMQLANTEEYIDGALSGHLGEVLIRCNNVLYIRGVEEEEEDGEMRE
inactive: [1] -0.027 | [2] -0.013 | [3] -0.024 | [4] -0.072 | [5] -0.004 | [6] 0.015 | [7] -0.137 | [8] 0.018 | [9] 0.028 | [10] -0.082
